Activation (rescue from dofetilide block), less the hit threshold data for 62 molecules are collected here from PubChem BioAssay AID1511 (Johns Hopkins Ion Channel Center, 2009).

In all, about 310,000 compounds went through this assay and about 1,600 (0.52%) were called active. Shown is part of a subset that was picked to be rich in actives. A number with no mark means an inactive call.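 Rule for the calls: active = activation above the mean of controls blocked by dofetilide plus 5 SD; inactive = the rest.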

Voltage-gated inwardly rectifying potassium channel KCNH2 (Homo sapiens), sequence (Q12809 whole entry, looked up): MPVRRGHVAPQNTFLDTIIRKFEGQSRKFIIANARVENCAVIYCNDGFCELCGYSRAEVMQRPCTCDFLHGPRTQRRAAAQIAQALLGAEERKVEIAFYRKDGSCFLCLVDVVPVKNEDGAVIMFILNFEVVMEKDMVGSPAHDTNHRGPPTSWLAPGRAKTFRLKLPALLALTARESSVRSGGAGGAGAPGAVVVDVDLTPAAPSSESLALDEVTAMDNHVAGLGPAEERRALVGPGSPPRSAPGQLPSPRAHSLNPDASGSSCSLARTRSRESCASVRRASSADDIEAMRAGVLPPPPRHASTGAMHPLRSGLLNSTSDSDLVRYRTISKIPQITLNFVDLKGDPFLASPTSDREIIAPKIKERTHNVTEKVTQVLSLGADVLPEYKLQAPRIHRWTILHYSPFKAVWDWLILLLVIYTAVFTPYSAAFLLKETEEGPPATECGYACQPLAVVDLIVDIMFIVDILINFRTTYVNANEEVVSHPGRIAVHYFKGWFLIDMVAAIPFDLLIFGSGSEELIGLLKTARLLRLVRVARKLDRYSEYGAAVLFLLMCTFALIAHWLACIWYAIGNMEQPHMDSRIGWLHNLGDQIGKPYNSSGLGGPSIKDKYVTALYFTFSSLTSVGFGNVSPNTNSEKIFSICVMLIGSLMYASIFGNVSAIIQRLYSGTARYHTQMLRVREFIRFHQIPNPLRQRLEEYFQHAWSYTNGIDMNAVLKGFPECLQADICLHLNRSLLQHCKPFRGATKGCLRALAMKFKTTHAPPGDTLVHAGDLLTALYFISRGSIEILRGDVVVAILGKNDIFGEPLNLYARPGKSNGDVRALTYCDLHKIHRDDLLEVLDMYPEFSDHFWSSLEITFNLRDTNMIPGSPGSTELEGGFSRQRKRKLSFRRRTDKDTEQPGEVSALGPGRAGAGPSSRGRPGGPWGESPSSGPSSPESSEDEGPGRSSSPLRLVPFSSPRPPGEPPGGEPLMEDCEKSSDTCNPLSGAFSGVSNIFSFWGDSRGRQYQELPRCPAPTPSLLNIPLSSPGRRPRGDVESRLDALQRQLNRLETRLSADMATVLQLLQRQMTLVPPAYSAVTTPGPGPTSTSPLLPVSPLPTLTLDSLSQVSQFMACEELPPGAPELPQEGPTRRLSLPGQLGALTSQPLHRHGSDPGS

The test has as its target Voltage-gated inwardly rectifying potassium channel KCNH2 (Homo sapiens) (UniProt Q12809). Nature of the test: compounds relieving dofetilide block of hERG – cell-based, CHO-hERG, FluxOR thallium flux, dofetilide IC70, primary screen (AID 1511).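 Note: thallium influx through hERG after potassium depolarization seen as dye fluorescence rise.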 As to conditions: dofetilide IC70 present, at 10 µM, hits give high values.
As for `CCOC(=O)c1c(NC(=O)C2(C)Cc3ccccc3C(=O)O2)sc2c1CCCC2` (configuration not stated), the activation (rescue from dofetilide block), less the hit threshold is -5.83%.

`CC1(C)Cc2cccc(OCC(N)=O)c2O1`: the activation (rescue from dofetilide block), less the hit threshold was -3.71%.

Regarding `CCCCn1c(=S)[nH]c2ncccc2c1=O`, the activation (rescue from dofetilide block), less the hit threshold was -2.34%.

Turning to `COc1cc(S(=O)(=O)N2CCOCC2)ccc1NC(=O)COc1ccc(N(C)S(=O)(=O)c2ccc(C)cc2)cc1`, the activation (rescue from dofetilide block), less the hit threshold is -22.3%.

For `COc1ccc2oc(N)c(C=O)c(=O)c2c1`, the activation (rescue from dofetilide block), less the hit threshold was -3.18%.

`CCc1ccc(C2N3CC4([N+](=O)[O-])CN2CC([N+](=O)[O-])(C3)C4(C)C)cc1` (configuration not stated): the activation (rescue from dofetilide block), less the hit threshold is -4.31%.

With `COc1ccc(COC(=O)N/N=C(\C)CC(=O)Nc2ccc(Cl)cc2)cc1`, the activation (rescue from dofetilide block), less the hit threshold is -11.8%.

In the case of `Cc1ccc(N2C(=O)C3N=NN(CC(=O)N4N=C(c5cccc6ccccc56)CC4c4ccccc4)C3C2=O)cc1` (configuration not stated), the activation (rescue from dofetilide block), less the hit threshold is -4.02%.

For the molecule `O=C(/C=C/c1ccco1)NC(=S)N1CCCCC1`, the activation (rescue from dofetilide block), less the hit threshold was -8.68%.

As to `CC(N=Cc1nc(-c2ccccc2)oc1O)c1ccccc1` (configuration not stated), the activation (rescue from dofetilide block), less the hit threshold is -4.74%.

For the molecule `Cc1ccc2c(c1)N(S(=O)(=O)c1cc(-c3cc(C)no3)ccc1C)CCO2`, the activation (rescue from dofetilide block), less the hit threshold was -7.78%.

In the case of `COCCCNC(=O)CN1C(=O)CSc2ccc(S(=O)(=O)N3CCOCC3)cc21`, the activation (rescue from dofetilide block), less the hit threshold was -5.64%.

On to `COC(=O)[C@H](CC(C)C)NC(=O)N1CCCCC1C` (some centres not stated), for which the activation (rescue from dofetilide block), less the hit threshold was -7.74%.

With `Cc1cc(OCCN2CCCC2)cc(C(C)C)c1`, the activation (rescue from dofetilide block), less the hit threshold was -6.59%.

Regarding `Cn1c(SCC(=O)N2CCCC2)nnc1-c1ccc2c(c1)OCO2`, the activation (rescue from dofetilide block), less the hit threshold was -8.24%.

As to `Nc1nc(-c2ccccc2)cc(-c2ccccc2)n1`, the activation (rescue from dofetilide block), less the hit threshold is -6.21%.

On to `CCOC(=O)C1CCN(C(=O)COc2cccc3ccccc23)CC1`, for which the activation (rescue from dofetilide block), less the hit threshold was -10.3%.

For the molecule `N#Cc1c(NC(=O)CSc2nc3ccccc3c(=O)n2Cc2ccco2)sc2c1CCCC2`, the activation (rescue from dofetilide block), less the hit threshold is -16.4%.

Consider `CCCCCN1CC(O)=C(c2nc(-c3ccc(Cl)cc3)cs2)C1=N`, for which the activation (rescue from dofetilide block), less the hit threshold was -8.57%.

On to `O=C(O)c1ccccc1-c1ccccc1C(=O)NCCc1ccccc1`, for which the activation (rescue from dofetilide block), less the hit threshold was -5.86%.

As for `O=C(N/N=C/c1cccnc1)c1cc2ccccc2cc1O`, the activation (rescue from dofetilide block), less the hit threshold was -0.07%.

Consider `CCOC(=O)c1c(C)oc2cc(Sc3ccccc3)c(O)c(O)c12`, for which the activation (rescue from dofetilide block), less the hit threshold is -5.84%.

For `Cc1ccc(S(=O)(=O)N(CC(=O)NCc2ccco2)c2ccccc2C)cc1`, the activation (rescue from dofetilide block), less the hit threshold was -7.72%.

Regarding `CC1CCN(S(=O)(=O)c2ccc3ncn(CC(=O)N(C)C4CCCCC4)c(=O)c3c2)CC1`, the activation (rescue from dofetilide block), less the hit threshold was -5.76%.

With `O=C(/C=C/c1cccs1)NCc1cccnc1`, the activation (rescue from dofetilide block), less the hit threshold is -8.68%.

As to `CC1(C)Cc2c(sc(NC(=O)C(=O)N3CCOCC3)c2C#N)CO1`, the activation (rescue from dofetilide block), less the hit threshold was -11.7%.

Turning to `CCOc1ccc2nc(N(CCCN(C)C)C(=O)c3ccc(C(=O)c4ccccc4)cc3)sc2c1`, the activation (rescue from dofetilide block), less the hit threshold was -26.7%.

In the case of `O=C(CSc1nnnn1C1CCCC1)Nc1ccc2c(c1)OCCO2`, the activation (rescue from dofetilide block), less the hit threshold was 6.54% (active).

In the case of `Cc1cc(C)c(NC(=O)CS(=O)CC(=O)Nc2cccnc2)c(C)c1` (configuration not stated), the activation (rescue from dofetilide block), less the hit threshold was 7.98% (active).

As to `N=c1oc2ccccc2cc1C(=O)N/N=C/c1ccccc1`, the activation (rescue from dofetilide block), less the hit threshold was -8.66%.

In the case of `Cc1ccc(NC(=S)NC2CCCC2)cc1`, the activation (rescue from dofetilide block), less the hit threshold is 4.71% (active).

Turning to `CCOc1ccc(C(C)=O)cc1COC(=O)CNC(=O)c1cccs1`, the activation (rescue from dofetilide block), less the hit threshold is -15.3%.

As for `COc1ccc(S(=O)(=O)NCC(c2ccco2)N2CCOCC2)cc1` (configuration not stated), the activation (rescue from dofetilide block), less the hit threshold was -10.9%.

With `N#Cc1c(-c2ccc(F)cc2)cc(C2CC2)nc1SCC(=O)c1cccs1`, the activation (rescue from dofetilide block), less the hit threshold is 8.07% (active).

With `CC12c3ccccc3C(c3ccccc31)C1C(=O)N(Cc3cccnc3)C(=O)C12` (configuration not stated), the activation (rescue from dofetilide block), less the hit threshold is -9.37%.

As for `N#Cc1c(N)nc2c(c1N)CC(C(F)(F)F)O2` (configuration not stated), the activation (rescue from dofetilide block), less the hit threshold is -1.93%.

Turning to `CCOc1cc(/C=N/Nc2cc(C)nc3ccc(C)cc23)ccc1O`, the activation (rescue from dofetilide block), less the hit threshold is -14.3%.

As to `N#CC1=C(N)N(c2ccc(F)cc2)C(=O)C1`, the activation (rescue from dofetilide block), less the hit threshold is 3.49%.

As to `c1ccc(NCc2cccc3ccccc23)nc1`, the activation (rescue from dofetilide block), less the hit threshold is -3.89%.

With `COc1ccc(-c2cn(-c3ccc(OC)cc3)c(=S)[nH]2)cc1`, the activation (rescue from dofetilide block), less the hit threshold was -3.47%.

For `COc1ccc(C(=O)N2CCCN(C)CC2)c(OC)c1`, the activation (rescue from dofetilide block), less the hit threshold was 0.38%.

For `O=C(NNC(=S)NC1CCCCC1)c1ccccc1Cl`, the activation (rescue from dofetilide block), less the hit threshold was -19.3%.

Regarding `Fc1ccc2nc(Nc3nc4c(s3)CCCC4)sc2c1`, the activation (rescue from dofetilide block), less the hit threshold is 10.5% (active).

With `CCCCn1c(=S)[nH]c2ccccc2c1=O`, the activation (rescue from dofetilide block), less the hit threshold is 7.08% (active).

Turning to `COCCCn1c(Cc2csc(Nc3cccc(Cl)c3)n2)nnc1SCC(=O)OC1CCCCC1`, the activation (rescue from dofetilide block), less the hit threshold is -9.88%.

For `CCOC(=O)N1CCN(C(=O)CN(c2ccc(C)c(C)c2)S(=O)(=O)c2ccccc2)CC1`, the activation (rescue from dofetilide block), less the hit threshold was -9.17%.

`CCOc1ccc(N=C2NC(=O)S/C2=C\c2ccc(O)cc2)cc1`: the activation (rescue from dofetilide block), less the hit threshold is -4.52%.

For `COc1ccc(CN2CC[C@H]3C=CC[C@@H](C(=O)N4CCOCC4)[C@H]3C2=O)cc1OC`, the activation (rescue from dofetilide block), less the hit threshold was 5.8% (active).

As for `CC(C)c1nc2ccc(C(=O)O)cc2[nH]1`, the activation (rescue from dofetilide block), less the hit threshold is -0.43%.

For the molecule `CC(C)CNC(=S)NC(=O)c1ccc(Cl)cc1`, the activation (rescue from dofetilide block), less the hit threshold was 7.52% (active).

As to `CCn1c(=S)[nH]c2sc3c(c2c1=O)CCCCC3`, the activation (rescue from dofetilide block), less the hit threshold was 37.3% (active).

In the case of `N/C(=N\OC(=O)CC1CCCCC1)c1ccccc1`, the activation (rescue from dofetilide block), less the hit threshold is -5.76%.

Take `Cc1cccc(C)c1NC(=O)CCS(=O)(=O)c1cccc2nsnc12`: the activation (rescue from dofetilide block), less the hit threshold is -5.88%.

For the molecule `CCc1nnc(NC(=O)c2c(O)c3c([nH]c2=O)CCCC3)s1`, the activation (rescue from dofetilide block), less the hit threshold was -12.7%.

Take `O=C(OCC(=O)N1CCN(C(=O)c2ccco2)CC1)c1cccc(O)c1`: the activation (rescue from dofetilide block), less the hit threshold was -4%.

With `Cc1ccc2nc(-c3ccccn3)cc(C(=O)Nc3ccc4c(c3)OCO4)c2c1`, the activation (rescue from dofetilide block), less the hit threshold is -4.32%.

As for `N#Cc1cccc(CN2CCC(=O)N(CCO)CC2)c1`, the activation (rescue from dofetilide block), less the hit threshold is 1.97%.

Consider `CCOc1ccc2nc(/N=C/c3nc(-c4ccccc4)oc3O)sc2c1`, for which the activation (rescue from dofetilide block), less the hit threshold was 17.1% (active).

On to `S=c1[nH]c(-c2cccs2)cn1-c1ccccc1`, for which the activation (rescue from dofetilide block), less the hit threshold is 8.23% (active).

For `Cc1cccc(NC(=O)c2ccc3ccccc3n2)n1`, the activation (rescue from dofetilide block), less the hit threshold is -1.08%.

On to `CC(C)c1ccc2c(c1)c(SC(C)(C)C)c(CC(C)(C)C(=O)O)n2Cc1ccc(Cl)cc1`, for which the activation (rescue from dofetilide block), less the hit threshold was 26.6% (active).

Turning to `Cc1cccc(NC(=O)NC(=S)NC(=O)c2ccccc2)c1`, the activation (rescue from dofetilide block), less the hit threshold is -0.76%.
